Reference: ChEMBL document CHEMBL2218924, “A broad activity screen in support of a chemogenomic map for kinase signalling research and drug discovery” (Biochem J, 2013)

Experiments:
[1] = target: T1, Serine/threonine-protein kinase STK11 (Homo sapiens) (UniProt Q15831); conditions: at 1 µM
T1 sequence (whole entry): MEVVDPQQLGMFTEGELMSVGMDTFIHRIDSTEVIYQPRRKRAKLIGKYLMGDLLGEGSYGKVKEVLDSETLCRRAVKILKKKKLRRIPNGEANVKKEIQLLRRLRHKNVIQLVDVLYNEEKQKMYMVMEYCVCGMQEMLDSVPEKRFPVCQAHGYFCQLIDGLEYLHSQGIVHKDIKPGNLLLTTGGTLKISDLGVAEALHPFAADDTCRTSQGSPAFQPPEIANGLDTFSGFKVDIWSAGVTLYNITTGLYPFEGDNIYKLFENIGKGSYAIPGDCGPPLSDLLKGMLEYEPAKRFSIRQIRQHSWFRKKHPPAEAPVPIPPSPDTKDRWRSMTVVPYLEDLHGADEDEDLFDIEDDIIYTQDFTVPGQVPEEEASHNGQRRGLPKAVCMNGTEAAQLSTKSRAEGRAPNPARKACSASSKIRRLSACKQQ

[2] = target: T1, Serine/threonine-protein kinase STK11 (Homo sapiens); conditions: at 10 µM
[3] = target: Serine/threonine-protein kinase 10 (Homo sapiens) (UniProt O94804); conditions: at 1 µM
[4] = target: Tyrosine-protein kinase Lck (Homo sapiens) (UniProt P06239); conditions: at 1 µM
[5] = target: Tyrosine-protein kinase Lck (Homo sapiens) (UniProt P06239); conditions: at 1 µM; remark: listed apart in the source
[6] = target: Tyrosine-protein kinase Lck (Homo sapiens) (UniProt P06239); conditions: at 10 µM
[7] = target: Tyrosine-protein kinase Lyn (Homo sapiens) (UniProt P07948); conditions: at 1 µM
[8] = target: Tyrosine-protein kinase Lyn (Homo sapiens) (UniProt P07948); conditions: at 10 µM
[9] = target: Mitogen-activated protein kinase 3 (Homo sapiens) (UniProt P27361); conditions: at 1 µM
[10] = target: Mitogen-activated protein kinase 3 (Homo sapiens) (UniProt P27361); conditions: at 10 µM
[11] = target: Mitogen-activated protein kinase 1 (Homo sapiens) (UniProt P28482); conditions: at 1 µM
[12] = target: Mitogen-activated protein kinase 1 (Homo sapiens) (UniProt P28482); conditions: at 10 µM
[13] = target: MAP kinase-activated protein kinase 2 (Homo sapiens) (UniProt P49137); conditions: at 1 µM
[14] = target: MAP kinase-activated protein kinase 2 (Homo sapiens) (UniProt P49137); conditions: at 10 µM
[15] = target: MAP kinase-activated protein kinase 3 (Homo sapiens) (UniProt Q16644); conditions: at 1 µM
[16] = target: MAP kinase-activated protein kinase 3 (Homo sapiens) (UniProt Q16644); conditions: at 10 µM
[17] = target: Serine/threonine-protein kinase MARK1 (Homo sapiens) (UniProt Q9P0L2); conditions: at 1 µM
[18] = target: Serine/threonine-protein kinase MARK1 (Homo sapiens) (UniProt Q9P0L2); conditions: at 10 µM
[19] = target: Serine/threonine-protein kinase 10 (Homo sapiens) (UniProt O94804); conditions: at 10 µM
[20] = target: Tyrosine-protein kinase Lck (Homo sapiens) (UniProt P06239); conditions: at 10 µM; remark: listed apart in the source

Chain of MAP kinase-activated protein kinase 3 (Homo sapiens) (Q16644 whole entry, looked up): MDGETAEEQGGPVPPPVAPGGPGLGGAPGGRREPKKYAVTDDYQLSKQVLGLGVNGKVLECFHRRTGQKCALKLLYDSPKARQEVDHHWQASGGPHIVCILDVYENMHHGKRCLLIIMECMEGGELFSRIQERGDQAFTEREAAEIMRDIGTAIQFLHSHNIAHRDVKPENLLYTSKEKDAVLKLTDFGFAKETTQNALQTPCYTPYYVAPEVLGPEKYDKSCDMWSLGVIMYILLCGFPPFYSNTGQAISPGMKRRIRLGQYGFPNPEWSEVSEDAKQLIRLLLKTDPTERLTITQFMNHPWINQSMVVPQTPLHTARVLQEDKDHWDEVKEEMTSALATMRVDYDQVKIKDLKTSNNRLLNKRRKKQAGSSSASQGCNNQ
Chain of Mitogen-activated protein kinase 1 (Homo sapiens) (P28482 whole entry): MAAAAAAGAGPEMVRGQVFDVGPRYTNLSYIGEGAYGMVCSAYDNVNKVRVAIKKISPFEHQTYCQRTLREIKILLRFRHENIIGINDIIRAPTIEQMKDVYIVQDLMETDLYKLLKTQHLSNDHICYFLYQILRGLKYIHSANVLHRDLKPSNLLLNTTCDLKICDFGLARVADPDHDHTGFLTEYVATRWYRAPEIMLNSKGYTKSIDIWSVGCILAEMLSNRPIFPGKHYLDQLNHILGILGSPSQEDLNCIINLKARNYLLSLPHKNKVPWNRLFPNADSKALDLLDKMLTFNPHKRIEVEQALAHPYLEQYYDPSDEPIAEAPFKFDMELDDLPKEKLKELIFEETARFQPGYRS
Chain of Tyrosine-protein kinase Lyn (Homo sapiens) (P07948 2-512 limits assumed): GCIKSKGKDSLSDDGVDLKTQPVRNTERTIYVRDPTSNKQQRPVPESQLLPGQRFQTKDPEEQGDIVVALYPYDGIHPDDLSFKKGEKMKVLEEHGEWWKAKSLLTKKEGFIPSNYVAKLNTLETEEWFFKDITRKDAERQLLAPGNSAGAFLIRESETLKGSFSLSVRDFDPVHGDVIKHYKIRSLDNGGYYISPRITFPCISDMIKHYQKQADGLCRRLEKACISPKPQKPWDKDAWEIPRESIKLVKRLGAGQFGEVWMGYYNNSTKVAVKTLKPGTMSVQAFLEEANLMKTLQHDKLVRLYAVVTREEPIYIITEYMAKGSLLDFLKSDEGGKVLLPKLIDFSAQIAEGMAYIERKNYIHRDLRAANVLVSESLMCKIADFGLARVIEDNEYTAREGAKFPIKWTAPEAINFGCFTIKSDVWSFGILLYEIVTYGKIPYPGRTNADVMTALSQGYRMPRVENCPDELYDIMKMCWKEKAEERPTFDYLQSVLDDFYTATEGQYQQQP
Chain of Serine/threonine-protein kinase 10 (Homo sapiens) (O94804 whole entry, looked up): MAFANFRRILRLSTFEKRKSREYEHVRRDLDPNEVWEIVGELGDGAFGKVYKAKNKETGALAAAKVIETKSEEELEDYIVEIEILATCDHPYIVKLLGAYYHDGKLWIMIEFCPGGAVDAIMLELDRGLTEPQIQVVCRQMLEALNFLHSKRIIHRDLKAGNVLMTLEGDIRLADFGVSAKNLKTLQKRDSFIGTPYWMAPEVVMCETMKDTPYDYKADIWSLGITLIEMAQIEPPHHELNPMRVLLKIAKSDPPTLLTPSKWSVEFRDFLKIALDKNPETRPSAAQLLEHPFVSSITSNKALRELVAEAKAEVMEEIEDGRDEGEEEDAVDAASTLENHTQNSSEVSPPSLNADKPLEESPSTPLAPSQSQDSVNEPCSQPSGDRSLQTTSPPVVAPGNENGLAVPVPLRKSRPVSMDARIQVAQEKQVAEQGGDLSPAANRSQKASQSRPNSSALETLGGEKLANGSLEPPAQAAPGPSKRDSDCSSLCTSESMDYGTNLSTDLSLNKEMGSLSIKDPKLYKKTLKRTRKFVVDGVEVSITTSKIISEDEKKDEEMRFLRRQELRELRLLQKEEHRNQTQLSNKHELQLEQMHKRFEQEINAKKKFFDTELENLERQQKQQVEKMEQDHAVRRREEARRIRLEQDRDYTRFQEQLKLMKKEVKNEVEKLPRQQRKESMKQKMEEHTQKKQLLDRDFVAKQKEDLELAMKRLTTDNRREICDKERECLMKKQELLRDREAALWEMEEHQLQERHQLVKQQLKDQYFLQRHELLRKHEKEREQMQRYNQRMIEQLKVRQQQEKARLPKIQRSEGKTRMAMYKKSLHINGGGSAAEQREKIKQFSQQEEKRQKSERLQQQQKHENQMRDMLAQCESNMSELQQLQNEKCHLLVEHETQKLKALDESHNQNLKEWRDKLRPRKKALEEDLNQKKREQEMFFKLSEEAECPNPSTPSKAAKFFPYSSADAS
Chain of MAP kinase-activated protein kinase 2 (Homo sapiens) (P49137 whole entry, looked up): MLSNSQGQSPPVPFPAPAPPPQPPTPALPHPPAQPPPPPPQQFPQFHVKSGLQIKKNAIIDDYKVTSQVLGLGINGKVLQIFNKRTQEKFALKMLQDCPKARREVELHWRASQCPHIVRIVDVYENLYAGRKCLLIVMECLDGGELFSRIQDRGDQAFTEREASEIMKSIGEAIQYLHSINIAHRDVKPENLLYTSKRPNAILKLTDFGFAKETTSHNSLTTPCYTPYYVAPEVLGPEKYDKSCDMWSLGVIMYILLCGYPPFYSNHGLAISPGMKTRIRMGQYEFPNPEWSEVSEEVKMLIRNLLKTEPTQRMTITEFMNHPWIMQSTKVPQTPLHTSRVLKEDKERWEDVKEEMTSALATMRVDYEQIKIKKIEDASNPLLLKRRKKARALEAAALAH
Chain of Serine/threonine-protein kinase MARK1 (Homo sapiens) (Q9P0L2 whole entry, looked up): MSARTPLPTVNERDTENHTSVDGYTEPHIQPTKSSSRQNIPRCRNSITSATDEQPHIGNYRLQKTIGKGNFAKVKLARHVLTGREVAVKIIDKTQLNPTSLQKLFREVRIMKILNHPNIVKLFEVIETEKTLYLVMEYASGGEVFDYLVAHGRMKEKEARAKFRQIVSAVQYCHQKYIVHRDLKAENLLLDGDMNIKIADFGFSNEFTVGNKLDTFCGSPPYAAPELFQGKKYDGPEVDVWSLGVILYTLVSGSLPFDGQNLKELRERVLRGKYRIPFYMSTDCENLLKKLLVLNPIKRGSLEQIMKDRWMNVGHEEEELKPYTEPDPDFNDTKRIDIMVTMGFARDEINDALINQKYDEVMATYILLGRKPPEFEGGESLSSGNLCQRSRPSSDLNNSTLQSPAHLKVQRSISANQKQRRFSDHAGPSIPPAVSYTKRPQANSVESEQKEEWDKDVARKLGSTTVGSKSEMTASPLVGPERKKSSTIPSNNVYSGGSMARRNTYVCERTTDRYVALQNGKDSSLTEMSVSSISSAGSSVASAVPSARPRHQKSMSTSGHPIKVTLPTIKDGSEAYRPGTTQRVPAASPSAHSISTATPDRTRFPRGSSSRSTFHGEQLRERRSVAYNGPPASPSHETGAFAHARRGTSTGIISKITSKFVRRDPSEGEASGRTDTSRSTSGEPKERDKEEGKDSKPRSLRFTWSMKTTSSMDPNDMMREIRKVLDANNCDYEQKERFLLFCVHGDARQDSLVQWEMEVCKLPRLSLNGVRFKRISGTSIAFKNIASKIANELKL
Chain of Mitogen-activated protein kinase 3 (Homo sapiens) (P27361 whole entry): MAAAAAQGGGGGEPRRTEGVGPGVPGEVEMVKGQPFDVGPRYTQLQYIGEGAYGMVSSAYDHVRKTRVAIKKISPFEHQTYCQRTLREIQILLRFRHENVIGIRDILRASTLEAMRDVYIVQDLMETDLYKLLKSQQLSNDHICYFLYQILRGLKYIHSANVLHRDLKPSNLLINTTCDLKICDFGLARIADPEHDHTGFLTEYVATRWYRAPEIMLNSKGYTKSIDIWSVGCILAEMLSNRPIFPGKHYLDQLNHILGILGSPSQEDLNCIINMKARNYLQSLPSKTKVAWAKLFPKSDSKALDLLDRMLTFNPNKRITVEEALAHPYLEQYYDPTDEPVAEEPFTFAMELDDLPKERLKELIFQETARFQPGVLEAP
Chain of Tyrosine-protein kinase Lck (Homo sapiens) (P06239 2-509 limits assumed): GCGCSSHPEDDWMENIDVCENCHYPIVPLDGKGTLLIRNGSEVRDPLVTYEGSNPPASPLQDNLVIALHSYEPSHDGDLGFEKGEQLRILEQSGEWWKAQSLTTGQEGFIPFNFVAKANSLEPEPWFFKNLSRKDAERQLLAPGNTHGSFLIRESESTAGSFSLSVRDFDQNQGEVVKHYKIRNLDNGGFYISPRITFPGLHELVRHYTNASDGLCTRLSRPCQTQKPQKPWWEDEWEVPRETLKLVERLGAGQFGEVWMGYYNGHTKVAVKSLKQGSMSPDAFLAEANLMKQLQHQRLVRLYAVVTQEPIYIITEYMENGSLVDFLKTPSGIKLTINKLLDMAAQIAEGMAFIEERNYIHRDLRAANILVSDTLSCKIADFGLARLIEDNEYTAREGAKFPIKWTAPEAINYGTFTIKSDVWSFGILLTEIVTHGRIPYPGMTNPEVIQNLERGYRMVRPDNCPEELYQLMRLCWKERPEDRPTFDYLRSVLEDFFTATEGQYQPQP

O=[N+]([O-])/C=C/c1ccc2c(c1)OCO2
residual activity [1]: 105%
residual activity [2]: 95%
residual activity [3]: 104%
residual activity [4]: 135%
residual activity [5]: 94%
residual activity [6]: 81%
residual activity [7]: 90%
residual activity [8]: 73%
residual activity [9]: 78%
residual activity [10]: 86%
residual activity [11]: 106%
residual activity [12]: 84%
residual activity [13]: 84%
residual activity [14]: 108%
residual activity [15]: 93%
residual activity [16]: 83%
residual activity [17]: 91%
residual activity [18]: 85%

COc1ccc2c(c[n+](C)c3c4cc5c(cc4ccc23)OCO5)c1OC
residual activity [2]: 90%
residual activity [3]: 100%
residual activity [19]: 93%
residual activity [5]: 80%
residual activity [6]: 79%
residual activity [7]: 83%
residual activity [8]: 65%
residual activity [10]: 81%
residual activity [13]: 94%
residual activity [14]: 94%
residual activity [15]: 99%
residual activity [16]: 53%
residual activity [17]: 98%
residual activity [18]: 91%

c1ccc(-c2n[nH]c3c2oc2ccccc23)cc1
residual activity [15]: 94%

O=C1NC(=O)c2c1c1c3ccccc3n3c1c1c2c2ccccc2n1C1CCC3O1
residual activity [4]: 50%
residual activity [20]: 62%
residual activity [5]: 70%
residual activity [6]: 71%
residual activity [7]: 10%
residual activity [8]: 10%
residual activity [9]: 128%
residual activity [10]: 83%
residual activity [15]: 95%
residual activity [16]: 95%
residual activity [17]: 38%
residual activity [18]: 29%

Cn1nc2c3c(cccc31)C(=O)c1ccccc1-2
residual activity [15]: 93%

CCc1nc(-c2ccc(OC)cc2)[nH]c1-c1ccncc1
residual activity [19]: 48%
residual activity [9]: 100%
residual activity [13]: 64%
residual activity [14]: 82%
residual activity [15]: 121%
residual activity [16]: 118%

N#C/C(=C1/Nc2ccccc2S1)c1ccnc(NCCc2cccnc2)n1
residual activity [15]: 99%

C[S+]([O-])c1ccc(-c2nc(-c3ccc(F)cc3)c(-c3ccncc3)[nH]2)cc1 (configuration not stated)
residual activity [1]: 109%
residual activity [2]: 85%
residual activity [3]: 109%
residual activity [19]: 79%
residual activity [4]: 79%
residual activity [20]: 27%
residual activity [6]: 32%
residual activity [7]: 47%
residual activity [8]: 13%
residual activity [9]: 124%
residual activity [10]: 101%
residual activity [11]: 118%
residual activity [12]: 95%
residual activity [13]: 104%
residual activity [14]: 133%
residual activity [15]: 104%
residual activity [16]: 92%
residual activity [17]: 105%
residual activity [18]: 108%
